Assay results reported in PubChem BioAssay AID624418 (National Center for Advancing Translational Sciences (NCATS), 2012).
The whole screen tested about 410,000 compounds, of which about 530 (0.13%) were called active. Roughly 5% stayed inconclusive and do not appear here. This is one part of a sample in which actives are shown more often than they occur. A number with no mark means an inactive call. The call rests on the fitted dose curve; in most records, active means well fitted inhibition curve with a large enough effect; inconclusive means small, poorly fitted or top-dose-only effect, or another doubt; inactive means no such curve, though single readings can be large or run the other way.

Test: qHTS of GLP-1 Receptor Inverse Agonists: Cytotox Screen;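 further: loss of luciferase light is scored as toxicity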
Conditions: HEK293 cAMP-luciferase reporter cells, luminescence, 24 h; series mostly up to 38.3 µM; activity change, negative = inhibition: at the top concentration
Description: The overall goal of this project was to develop a novel assay for discovering small molecule ligands for class B1 G protein-coupled receptors (GPCRs). Very few agonists (or inverse agonists) with generally weak activity for this entire group of physiologically important receptors are known to date. To establish proof-of-principle that this critical bottleneck can be overcome with a suitable screening approach, our studies focused on the class B1 receptor for glucagon-like peptide-1 (GLP-1R), a potential therapeutic target for diabetes and neurodegenerative disease.
The assay was developed using a cell-based functional readout. Toward this goal, stably transfected HEK293 cell clones were established that co-express (i) a cAMP-responsive luciferase reporter gene, and (ii) constitutively active GLP-1R that upon ligand interaction inhibit (inverse agonists) the luciferase activity. In addition, two control cell lines were developed: (i) one that express only the cAMP-responsive reporter gene to enable initial exclusion of GLP-1R independent effects of candidate probes; and (ii) one with the reported gene cloned with another constitutively active orphan receptor GPR119 to enable exclusion of GLP-1R independent inhibitor effects of candidate inverse agonists.
To that end, this assay was optimized for 1536-well format and screened against the MLSMR. Then the same collection was run in this cytotoxicity assay where inhibition was the undesired outcome.
NIH Molecular Libraries Probe Production Network [MLPCN]
NIH Chemical Genomics Center [NCGC]
PI Name: Martin Beinborn, Tufts Medical Center
Six ul of cell suspension (200 cells/uL in DMEM + 10% Nu serum + 1% pen-strep) is dispensed in a white solid 1536-well plate. The plates are incubated for 12 hours at 37 deg C at 5% CO2 followed by addition of 23 nL compounds. After 24 hr incubation at 37 deg C and 5% CO2, 3 uL of luciferase assay detection reagent is added. A luminescence read is obtained on the PerkinElmer Viewlux after 12 min incubation at room temperature.
On the % scale 0 is the no-effect control and ±100 the full control effect; potency means the concentration at half of the fitted maximal effect.

In order of rising “activity change, negative = inhibition” value:
1. CCOc1ccc(C(NC(=O)c2cc(OC)c(OC)c(OC)c2)c2cc(Cl)c3cccnc3c2O)cc1 (centres undefined)  -29%
2. Fc1ccc(CN2CCc3nc(Nc4ccccc4)ncc3C2)cc1F  -20%
3. CCSc1nnc2c(n1)OC(c1ccc(OCC(=O)O)cc1)Nc1ccccc1-2 (centres undefined)  -17.3%
4. CCc1ccc(NC(=O)c2cc(S(=O)(=O)N3CCCC(C)C3)cn2C)cc1 (centres undefined)  -16.5%
5. C/C(=N\NC(=O)c1ccc(CSc2nc(C)cc(C)n2)cc1)C1CCCCC1  -16.1%
6. CCNC(=O)CC1C(=O)N(c2ccc(F)cc2)C(=O)N1Cc1ccc(C)cc1 (centres undefined)  -12.9%
7. Cc1cc2c(cc1S(=O)(=O)CCC(=O)Nc1ccc(OC(F)(F)F)cc1)OCC(=O)N2  -12.7%
8. COc1ccccc1-c1cc(C(F)(F)F)nc(S(=O)(=O)CCCC(=O)Nc2ccc(F)cc2F)n1  -12.6%
9. O=C(c1ccc(C(F)(F)F)cc1)N1CCC(c2nc(-c3ccc(S(=O)(=O)N4CCCC4)cc3)no2)CC1  -10.9%
10. Cc1ccc(Nc2c(-c3ccc(Cl)cc3)nc3sccn23)c(C)c1  -9.65%
11. O=C(CNCc1ccc(Cl)cc1)Nc1cccc(C(=O)O)c1  -7.74%
12. COc1ccccc1NC(=O)c1cc(C2CC2)nc2c1c(C)nn2-c1ccc(C)cc1  -5.07%
13. Cc1ccc(NC(=O)Cn2c(=O)n(-c3ccccc3)c(=O)c3c4c(sc32)CCCC4)cc1  -4.75%
14. O=C1c2ccccc2C(=O)C1C(=O)C1CC1  -4.71%
15. Cc1cc(C)cc(NS(=O)(=O)c2ccc3[nH]cc(C(=O)N4CCCCC4)c(=O)c3c2)c1  -4.69%
16. CCCN(C(=O)Cn1cc(S(=O)(=O)N2CCN(c3ccccc3F)CC2)c2ccccc2c1=O)c1cccc(C)c1  -2.03%
17. CCCN(CCC)CCCNC(=O)Cn1ncc2c3ccccc3n(Cc3ccccc3)c2c1=O  -1.81%
18. COc1cccc(Cn2c(SCc3ccc(C(=O)N4CCC(C)CC4)cc3)nc3ccncc32)c1  -1.45%
19. COc1ccc2c(c1)c(N1CCCC1=O)c(C(=O)Nc1ccccc1C(F)(F)F)n2C  -1.4%
20. Cc1ccc(-n2cnc3cc(C(=O)NCCC4=CCCCC4)ccc32)cc1Cl  -0.346%
21. O=C(c1cccs1)c1cn(CCOc2ccc(Cl)cc2)c2ccccc12  0.0889%
22. CCc1cccc(NC(=O)c2cc(-c3ccccc3)n[nH]2)c1  0.207%
23. Cc1cccc(NC(=O)N2CCN(C)c3ncccc32)c1C  0.303%
24. Cc1ccc2oc(=O)c3cnn(CC(=O)NCc4ccccc4Cl)c3c2c1  0.436%
25. CC(C)CC(=O)NCC(c1ccc2c(c1)OCO2)N1CCN(c2ccc(F)cc2)CC1 (centres undefined)  0.505%
26. O=C(CSc1cn(CC(=O)N2CCOCC2)c2ccccc12)Nc1ccccc1  1.07%
27. Cc1cc(C)cc(NC(=O)CCS(=O)(=O)c2cc3c4c(c2)CCN4C(=O)CC3)c1  1.12%
28. CCn1cc(C(=O)OCC(=O)Nc2cc(C)cc(C)c2)c(=O)c2ccc(C)nc21  1.31%
29. CCOC(=O)Cn1c(=O)n(C2CCCCC2)c2nc(-c3cccc(OC)c3)nc(C(N)=O)c21  1.53%
30. COc1cccc(NC(=O)CSc2cc(=O)n(C)c3ccc(Cl)cc23)c1  1.69%
31. CCN(CCCNC(=O)c1c(C)oc2ncn(CC(C)C)c(=O)c12)Cc1ccccc1  1.92%
32. Cc1ccc(S(=O)(=O)NCc2nc3nc(C)cc(C)n3n2)cc1  2.32%
33. CCC1CCCCN1S(=O)(=O)c1ccc(NC(=O)c2cc(=O)c3ccccc3o2)cc1 (centres undefined)  2.36%
34. CCOC(=O)c1cc(-c2ccc(OC)c(S(=O)(=O)Nc3ccc(OC)cc3OC)c2)on1  2.54%
35. CCOC(=O)c1[nH]c(C)c(CCC(=O)NCc2ccccc2C)c1C  2.99%
36. COc1ccc(CNc2nc(-c3ccccc3)nn2C(=O)c2ccccc2OC)cc1  3.12%
37. CN(Cc1ccccc1)C(=O)c1cn(C)c2ccc(S(=O)(=O)N(C)C3CCCCC3)cc2c1=O  3.25%
38. Cc1ccc2oc3c(c(=O)c2c1)C(c1ccc([N+](=O)[O-])cc1)N(CCCN1CCOCC1)C3=O (centres undefined)  3.33%
39. COc1ccc(NC(=O)CCCc2nnc3n(CCC(C)C)c(=O)c4sccc4n23)c(OC)c1  5.32%
40. Cc1cn(C)c(CC(=O)NCc2ccccc2)c1C(=O)O  5.49%
41. CCN(CC)S(=O)(=O)c1ccc(C(=O)N=c2sc3cccc(OC)c3n2C)cc1  5.63%
42. CCOC(=O)N1CCc2c(sc3c2c(=O)n(-c2ccc(CC)cc2)c(=O)n3C)C1  8.52%
43. O=C(NC1CCN(Cc2ccccc2)CC1)c1ccc(Cn2c(=O)c3ccccc3n(Cc3cccc(F)c3)c2=O)cc1  10.6%
44. Cc1ccc(Nc2nnc(-c3ccc(C)c(S(=O)(=O)N4CCCCC4)c3)c3ccccc23)cc1  10.8%
45. CCCCOC(=O)/C(C#N)=C/c1ccc(-c2cccc(C(F)(F)F)c2)o1  24%
46. CSc1oc(-c2cccs2)nc1S(=O)(=O)c1ccc(Br)cc1  27.9%

For `C/C(=N\NC(=O)c1ccc(C)cc1)C1C(=O)c2ccccc2C1=O`, the Potency was 4.47 µM (active).
In the case of `O=C(CCl)Nc1cccc(CP(=O)(c2ccccc2)c2ccccc2)c1`, the Potency is reported as 3.16 µM (active).
With `O=S(=O)([N-]c1nc2ccccc2nc1-[n+]1ccc(Cc2ccccc2)cc1)c1ccc(Br)s1` the Potency was 10 µM (active).
